Screening data (PubChem BioAssay)
SMN2 splice up: qHTS Assay for Enhancers of SMN2 Splice Variant Expression | HEK293 SMN2-luciferase splicing reporter, luminescence, 30-36 h | Potency, µM (top dose mostly 46.1 µM), actives largely listed as activators | 210,000 tested, 2.8% active | AID 1458, 2008; also: nearly all actives have a fitted effect of over 55% in size
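qHTS luciferase splicing reporter: luminescence rises when SMN2 exon 7 is included in transfected HEK293 cells. Compound exposure lasted 30-36 h at 37C, with 4.5 mM final sodium butyrate as control, followed by a ONE-Glo read.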
Rab9 prom act: qHTS Assay for Rab9 Promoter Activators | Huh7 Rab9 promoter-luciferase reporter, luminescence, 24 h | Potency, µM (series often up to 9.22 µM), usual class: activators | 320,000 tested, 2.8% active | AID 485297, 2010; also: nearly all actives have a fitted effect of over 60% in size
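Rab9 promoter-driven luciferase in stably transfected Huh7 cells; 1500 cells/well rested 2 h, exposed to compound in DMSO for 24 h at 37 °C, 5% CO2. Luminescence read 10 min after adding luciferase reagent at ambient temperature.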
FLuc counter: qHTS profiling assay for firefly luciferase inhibitor/activator using purifed enzyme and Km concentrations of substrates (counterscreen for miR-21 project) | Luciferin 4-monooxygenase (Photinus pyralis), P08659 | purified FLuc, Km substrates, luminescence inhibition | Potency, µM (top dose mostly 57.5 µM), actives largely listed as inhibitors | 360,000 tested, 6.9% active | AID 588342, 2011; also: nearly all actives have a fitted effect of over 55% in size
Target sequence (P08659 whole entry, looked up): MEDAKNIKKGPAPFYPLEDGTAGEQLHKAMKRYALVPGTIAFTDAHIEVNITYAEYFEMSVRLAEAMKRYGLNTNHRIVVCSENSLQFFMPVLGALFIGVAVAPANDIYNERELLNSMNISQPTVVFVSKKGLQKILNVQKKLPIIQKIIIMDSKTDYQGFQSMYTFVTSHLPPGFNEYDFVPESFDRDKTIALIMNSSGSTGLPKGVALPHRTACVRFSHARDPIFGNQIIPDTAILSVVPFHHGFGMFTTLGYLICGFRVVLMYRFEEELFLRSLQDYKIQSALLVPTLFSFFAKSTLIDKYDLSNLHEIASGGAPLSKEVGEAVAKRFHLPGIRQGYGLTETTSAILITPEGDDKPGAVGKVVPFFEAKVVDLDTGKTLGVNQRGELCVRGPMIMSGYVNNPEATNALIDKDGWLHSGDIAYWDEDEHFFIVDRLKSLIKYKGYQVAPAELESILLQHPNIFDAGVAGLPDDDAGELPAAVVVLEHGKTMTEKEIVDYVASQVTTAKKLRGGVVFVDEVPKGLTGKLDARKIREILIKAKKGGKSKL
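Purified P. pyralis luciferase (10nM final) with 10uM D-luciferin and 10uM ATP (Km levels) in 50mM Tris acetate pH 7.5, 10mM Mg acetate, 0.01% Tween-20, 0.05% BSA; qHTS 6-point titration, ~60 µM downward; luminescence read.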
ELG1 genotoxic: qHTS screen for small molecules that induce genotoxicity in human embryonic kidney (HEK293T) cells expressing luciferase-tagged ELG1; HEK293T ELG1-luciferase reporter, luminescence, 16 h; 330,000 tested, 1.3% active; Potency, µM (series often up to 46 µM), most hits filed as activators; also: nearly all actives have a fitted effect of over 60% in size
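Reporter readout depends on ELG1 protein level, which increases with genetic stress. After 16 hr compound exposure at 37 °C, luciferase activity was quantified using ONE-Glo.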
ELG1 DNA repair: qHTS screen for small molecules that inhibit ELG1-dependent DNA repair in human embryonic kidney (HEK293T) cells expressing luciferase-tagged ELG1. HEK293T ELG1-luciferase reporter, luminescence, 16 h; DNA damage induced by 5-fluorouridine. 330,000 tested, 2.3% active. AID 504467, 2011. Potency, µM (series often up to 46.1 µM), usual class: inhibitors; also: nearly all actives have a fitted effect of over 55% in size
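Cells (2,000 per well) received 5-fluorouridine plus test compound or DMSO and were incubated 16 hr at 37 °C, 5% CO2. Luciferase activity was read by luminescence 30 min after ONE-Glo addition; signal suppression marked inhibition of damage-induced ELG1 function.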
NPC1 promoter act: qHTS Assay for NPC1 Promoter Activators; Huh7 NPC1 promoter luciferase reporter, 24 h; Potency, µM (series often up to 9.22 µM), actives largely listed as activators; 320,000 tested, 2.4% active; AID 485313, 2010; also: nearly all actives have a fitted effect of over 60% in size
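Luminescence from an NPC1 promoter-driven luciferase reporter in stably transfected Huh7 cells was measured after 24 h compound treatment at 37 °C, followed by 10 min ambient incubation with luciferase detection reagent.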
Hits are given with their value; . = inactive; ? = inconclusive; / = not tested or not shown; [ ] = dose if it differs, or a comment. Rows were chosen to be rich in hits. Some 9.2% of all compounds tested hit in one or more screens of this group. Calls follow the shape of the dose curve; as a rule, active = well fitted curve in the direction sought with a large enough effect; inconclusive = small, poorly fitted or top-dose-only effect, or another doubt; inactive = no such curve, though single readings can be large; an effect the other way counts as inactive or inconclusive.

SMILES	SMN2 splice up	Rab9 prom act	FLuc counter	ELG1 genotoxic	ELG1 DNA repair	NPC1 promoter act
COc1ccc(C2(c3ccc(OC)cc3)NC(=O)N(CC(=O)N(C)C)C2=O)cc1	/	.	.	.	.	.
COc1ccccc1Oc1ccc2c(c1)C(=O)N(CC1CCCO1)C2=O (stereo not given)	/	.	19µM	.	.	.
N/C(=N\OC(=O)COc1ccccc1Cl)c1ccccn1	13µM	2.5µM	4.8µM	9.2µM	?	3.2µM
Cc1ccc(NC(=O)C(=O)Nc2ccc(C)cn2)nc1	.	?	.	?	?	.
CN(C)c1ccc(CNc2nc3ccccc3s2)cc1	/	0.251µM	0.239µM	0.461µM	?	0.1µM
O=C(Nc1cc(NC(=O)c2ccccc2F)ccc1Cl)c1ccccc1	/	.	15.1µM	.	.	.
C/C(=N\NC(=O)c1ccc(CN2CCc3ccccc3C2)cc1)c1ccccc1O	.	.	.	.	3.3µM	.
Cc1ccc(NC(=O)Nc2ccc3c(c2)OCO3)c(OC(F)F)c1	/	3.5µM	4.8µM	?	?	2µM
c1ccc(-n2nnc(-c3cccnc3)n2)cc1	/	2.8µM	13µM	?	?	4µM
Cc1ccccc1OCC(=O)OCC(=O)c1cc(C)n(C2CC2)c1C	/	.	?	.	.	.
CSc1nc2sc(-c3ccccc3)cc2c(=O)n1N	2.8µM	0.63µM	?	?	?	1.3µM
COc1ccccc1NC(=O)NNC(=O)c1ccc2ccccc2c1	/	.	.	.	.	.
N#CCC(=O)Nc1nc(-c2ccc3c(c2)OCCO3)cs1	13µM	3.5µM	7.6µM	?	?	?
Cc1ccc(NC(=O)CN(C)C(=O)c2cc3c(s2)CCCCC3)cc1	/	.	.	.	.	.
COC(=O)c1c(NC(=O)COC(=O)c2ccc(Cl)nc2)sc(C)c1C	/	.	.	.	.	.
Cc1ccc(-n2nc(C)c3c(C)cc(=O)n(CC(=O)Nc4cc(Cl)ccc4C)c32)cc1	/	/	.	/	/	/
CC(=O)c1ccc(N2CCN(C(=O)CCCCn3c(=O)[nH]c4ccccc4c3=O)CC2)cc1	/	/	.	/	/	/
Cc1ccc(NC(=O)c2c(C)nc(Nc3nc4ccccc4o3)nc2C)cc1	.	.	.	.	.	.
CC1CCN(CCNC(=O)c2ccc(Cn3c(SCc4ccccc4)nc4cccnc43)cc2)CC1	.	/	12µM	/	/	/
O=C(Nc1ccc(Cc2ccncc2)cc1)c1ccc(Br)o1	.	.	?	.	?	.
Cc1cc(C)cc(S(=O)(=O)Nc2cccc(-c3ccc(N4CCOCC4)nn3)c2)c1	/	/	12µM	/	/	/
Cc1c(-c2ccc(F)cc2)[n+](=O)c2c(n1[O-])CCCCC2	.	.	.	.	?	.
Fc1ccc(CSc2ccc(-c3ccco3)nn2)cc1	22µM	3.2µM	4.8µM	?	?	3.2µM
O=C(CSc1nnc(Cc2cccs2)n1CCc1ccccc1)N1CCCc2ccccc21	.	.	.	.	20.6µM	.
Cc1cc(C)n2nc(CNS(=O)(=O)c3cccc([N+](=O)[O-])c3)nc2n1	/	.	.	.	.	.
SMILES	SMN2 splice up	Rab9 prom act	FLuc counter	ELG1 genotoxic	ELG1 DNA repair	NPC1 promoter act
Cc1ccc(NC(=O)CCC(=O)NNC(=O)COc2ccc([N+](=O)[O-])cc2)c(C)c1	/	.	.	.	.	.
N/C(=N\OC(=O)N1CCOCC1)c1ccc(Br)cc1	.	?	?	.	?	?
COc1ccc(NS(=O)(=O)c2ccc3c(c2)N(C(C)=O)CCO3)cc1	/	.	.	.	.	.
COc1ccc(CNc2ccccc2SC)cc1OC	.	.	?	.	?	.
CN(C(=O)COC(=O)c1sc2ccccc2c1Cl)C1CCCCC1	.	.	?	.	.	.
Cc1ccc2oc(C(=O)N3CCN(Cc4nccn4C)CC3)c(C)c2c1	/	.	.	.	.	.
COCCN=c1scc(-c2ccc3c(c2)NC(=O)CO3)n1/N=C(\C)c1ccc(O)cc1	/	.	.	.	18µM	.
CN1CCN(c2nc3c(S(=O)(=O)c4ccc(Br)cc4)nnn3c3ccsc23)CC1	/	/	.	/	/	/
CC(=O)Nc1ccc2c(c1)OCCO2	.	.	.	.	.	.
O=c1sc2ccccc2n1CCCOc1ccccc1	?	2.51µM	10.7µM	.	?	3.16µM
Cc1nn(-c2ccccc2)c(N)c1N=Nc1cccc(S(=O)(=O)N2CCOCC2)c1	/	.	?	.	.	.
CCn1c(SCc2cccc(F)c2)nnc1-c1ccncc1	/	.	.	.	2.6µM	.
O=C(Nc1cnn(Cc2ccc(Cl)cc2)c1)c1ccc([N+](=O)[O-])cc1	.	.	.	.	20.6µM	.
CCOC(=O)C1=C(CC)Nc2ccccc2N=C1NC(=O)Nc1ccc(Cl)c(Cl)c1	.	.	?	.	18µM	.
CC(C)Cc1nnc(NC(=O)CSc2nc(O)c(-c3ccccc3)c(=O)[nH]2)s1	.	.	?	.	?	.
Cc1ccc(/C=c2\sc3nc(-c4cccnc4)nn3c2=O)cc1	.	.	4.8µM	.	.	.
COc1cc(/C=C/C(=O)c2ccc([N+](=O)[O-])o2)ccc1O	/	.	?	?	?	.
Cc1ccc(NC(=O)CSc2nnc(-c3cc4occc4n3C)n2-c2ccccc2C)c(C)c1	/	/	.	/	/	/
O=C(NCc1ccccn1)Nc1ccc(Cl)cc1Cl	/	?	?	?	?	3.16µM
COC(=O)c1ccc(-n2nnnc2SCC(=O)Nc2cc(OC)ccc2OC)cc1	.	.	.	.	.	.
COc1ccc2nccc(SCC(=O)O)c2c1	.[9.22 µM]	/	/	/	/	/
Nc1ccc(C(=O)C[C@H](N)C(=O)O)cc1O	.[9.22 µM]	/	/	/	/	/
Cc1ccccc1COc1ccc(-c2nnn(CC(=O)O)n2)cc1	/	.	17µM	.	.	.
O=C(NCc1ccco1)/C(=C\c1cccnc1)NC(=O)c1ccccc1F	.	.	.	.	.	.
O=C(Nc1sc2c(c1-c1nc3ccccc3[nH]1)CCCC2)C1CCCC1	.	.	?	.	?	.
CC(=O)Nc1ccc(C(=O)OCC(=O)NCc2ccc3c(c2)OCO3)cc1	/	/	/	.	.	/
O=C(Nc1ncccc1Cl)c1ccc2c(c1)OCCO2	10µM	2.5µM	13µM	5.2µM	?	3.2µM
